The source of these data is PubChem BioAssay (Tox21).

Test [1] can be described thus: qHTS assay for small molecule agonists of the p53 signaling pathway (AID 651631; calls by dose curve; note: nearly all actives have a fitted effect of over 15% in size; note: potency is the fitted concentration of half-maximal effect). An outline of the steps:
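HCT-116 cells carrying a stable p53 response element–beta-lactamase reporter were plated, rested 5 h at 37 °C, then exposed to compound in DMSO for 16 h at 37 °C; reporter activity was read as FRET substrate fluorescence after 2 h at room temperature.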

Test [2] in a line: qHTS assay for small molecules that induce genotoxicity in human embryonic kidney cells expressing luciferase-tagged ATAD5 (AID 651632). Note: nearly all actives have a fitted effect of over 15% in size. Note: potency is the fitted concentration of half-maximal effect. Summed up: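 Increased luciferase signal from ATAD5-tagged reporter cells indicates DNA-damage-driven ATAD5 induction. HEK293T cells are treated for 16 hr at 37C before detection with Amplite.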
(In qHTS, concentration-response curves come from the screen itself.)

Test [3] can be described thus: qHTS assay for small molecule agonists of the p53 signaling pathway - cell viability (AID 651633; calls by dose curve; note: series mostly up to about 83 µM; nearly all actives have a fitted effect of over 30% in size). Summed up: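 p53RE-bla cells were treated with compound for 16 hours at 37 C. Cytotoxicity was then measured as CellTiter-Glo luminescence after 30 min at room temperature.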
A short description of test [4]: qHTS assay for small molecules that induce genotoxicity in human embryonic kidney cells expressing luciferase-tagged ATAD5 - cell viability (AID 651634; calls by dose curve; note: nearly all actives have a fitted effect of over 25% in size). An outline of the steps: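 Cytotoxicity counterscreen in HEK293T cells bearing an ATAD5-luciferase reporter: live-cell protease activity measured by CellTiter-Fluor fluorescence after 15.5 hr compound exposure.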

A short description of test [5]: qHTS assay for small molecule disruptors of the mitochondrial membrane potential - cell viability (AID 720634; calls by dose curve;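 note: human HepG2 liver cancer cells; series mostly up to about 83 µM; nearly all actives have a fitted effect of over 20% in size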). Summed up:
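After overnight attachment at 37 C, HepG2 cells received compound or DMSO vehicle for 1 hr. Viability is then taken from ATP-driven luminescence following a 30 min room-temperature CellTiter-Glo step.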

The nature of test [6]: qHTS assay for small molecule disruptors of the mitochondrial membrane potential (AID 720635). Note: potency is the fitted concentration of half-maximal effect. An outline of the steps:
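HepG2 cells exposed to compound 1 hr at 37C, then Mito-MPS dye 30 min. Ratio read of aggregate (540/590 nm) versus monomer (490/535 nm) fluorescence.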

Test [7] can be described thus: qHTS assay to test for compound auto fluorescence at 590 nm (red) in HepG2 cells (AID 720674). An outline of the steps:
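HepG2 cells, 2,000 per well in MEM with 10% FBS, attached overnight at 37 C, then got 23 nL compound or DMSO. After 1 hr at 37 C, 5% CO2, red fluorescence was read at 540/590 nm against Rose Bengal sodium as reference.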

Test [8] can be described thus: qHTS assay to test for compound auto fluorescence at 535 nm (green) in HepG2 cells (AID 720675).
The nature of test [9]: qHTS assay to test for compound auto fluorescence at 460 nm (blue) in HEK293 cells (AID 720678). Summed up:
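Blue-channel (Ex/Em 405/460 nm) intensity measured in HEK293 cultures after overnight compound exposure at 37C; signal expressed relative to triamterene. Cells plated 2,000 per well in 10% dialyzed FBS medium and allowed 4-5 hr to attach.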

Test [10] in a line: qHTS assay to test for compound auto fluorescence at 590 nm (red) in HEK293 cells (AID 720679). An outline of the steps:
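Red-channel autofluorescence (Ex/Em 540/590 nm; Rose Bengal sodium reference) was measured after overnight 37C, 5% CO2 exposure of attached HEK293 cells, 2,000 per well in medium with 10% dialyzed FBS.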

Test [11] can be described thus: qHTS assay to test for compound auto fluorescence at 535 nm (green) in HEK293 cells (AID 720680).
A short description of test [12]: qHTS assay to test for compound auto fluorescence at 535 nm (green) in HEK293 cell free culture (AID 720682). An outline of the steps: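 Read-out: 485/535 nm fluorescence intensity, calibrated against fluorescein. Medium only (DMEM + 10% FBS, no cells); test compound or DMSO vehicle added by pintool before plate reading.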
Test [13] is described as follows: qHTS assay to test for compound auto fluorescence at 590 nm (red) in HEK293 cell free culture (AID 720683). Summed up: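 Cell-free wells of DMEM with 10% FBS received compound, and intrinsic fluorescence was read at excitation/emission 540/590 nm. Values expressed as equivalence to Rose Bengal sodium.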
The nature of test [14]: qHTS assay to test for compound auto fluorescence at 590 nm (red) in HepG2 cell free culture (AID 720684). Summed up: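 Compound was pinned into wells holding MEM with 10% FBS and no cells, and red fluorescence was read at Ex/Em 540/590 nm. Signal is expressed as auto fluorescence equivalency relative to Rose Bengal sodium.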
A short description of test [15]: qHTS assay to test for compound auto fluorescence at 460 nm (blue) in HepG2 cell free culture (AID 720685). An outline of the steps: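 Compound (23 nL) or DMSO pinned into cell-free MEM with 10% FBS; blue fluorescence read at 405/460 nm excitation/emission, expressed as auto-fluorescence equivalency to triamterene.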
The nature of test [16]: qHTS assay to test for compound auto fluorescence at 535 nm (green) in HepG2 cell free culture (AID 720686).
Test [17] is described as follows: qHTS assay to test for compound auto fluorescence at 460 nm (blue) in HepG2 cells (AID 720687). Summed up:
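HepG2 cells in MEM with 10% FBS, attached overnight at 37 C, were exposed to compound or DMSO for 1 hr at 37 C, 5% CO2. Blue fluorescence was read at 405/460 nm, with triamterene as reference fluorophore.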

Test [18] concerns the target Glucocorticoid receptor (Homo sapiens) (UniProt P04150). As to the kind of experiment: qHTS assay to identify small molecule agonists of the glucocorticoid receptor (GR) signaling pathway (AID 720691; active = well fitted activation curve with a large enough effect in the signal ratio in the repeat runs, not every such curve was filed as active; the % refers to the signal ratio). An outline of the steps:
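Agonist mode in a HeLa line carrying a GRE-controlled beta-lactamase reporter. Compounds act for 18 h at 37 C before a 2 h room-temperature FRET substrate step and fluorescence reading.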

A short description of test [19]: qHTS assay to test for compound auto fluorescence at 460 nm (blue) in HEK293 cell free culture (AID 720681). An outline of the steps:
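Compounds were added to cell-free DMEM with 10% FBS and fluorescence read directly. The blue channel used 405 nm excitation and 460 nm emission, with triamterene as the reference fluorophore.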

Test [20] concerns the target Glucocorticoid receptor (Homo sapiens) (UniProt P04150). As to the kind of experiment: qHTS assay to identify small molecule antagonists of the glucocorticoid receptor (GR) signaling pathway (AID 720692; active = well fitted inhibition curve with a large enough effect in the signal ratio in the repeat runs, not every such curve was filed as active; the % refers to the signal ratio). An outline of the steps:
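Cells plated, rested 4 h at 37 C/5% CO2; compounds in DMSO pin-transferred; dexamethasone added to 5 nM final; 18 h at 37 C; B/G FRET substrate added, 2 h room temperature; fluorescence measured.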

A number with no mark means an inactive call. Results filed as inconclusive are left out. Activity calls are given as the source filed them. Unless noted, calls come from the whole dose curve; as a rule, active = well fitted curve in the direction sought with a large enough effect in the repeat runs; inconclusive = weak or mixed curves; inactive = no such curve, though single readings can be large; an effect the other way counts as inactive or inconclusive.

Chain of Glucocorticoid receptor (Homo sapiens) (P04150 whole entry, looked up): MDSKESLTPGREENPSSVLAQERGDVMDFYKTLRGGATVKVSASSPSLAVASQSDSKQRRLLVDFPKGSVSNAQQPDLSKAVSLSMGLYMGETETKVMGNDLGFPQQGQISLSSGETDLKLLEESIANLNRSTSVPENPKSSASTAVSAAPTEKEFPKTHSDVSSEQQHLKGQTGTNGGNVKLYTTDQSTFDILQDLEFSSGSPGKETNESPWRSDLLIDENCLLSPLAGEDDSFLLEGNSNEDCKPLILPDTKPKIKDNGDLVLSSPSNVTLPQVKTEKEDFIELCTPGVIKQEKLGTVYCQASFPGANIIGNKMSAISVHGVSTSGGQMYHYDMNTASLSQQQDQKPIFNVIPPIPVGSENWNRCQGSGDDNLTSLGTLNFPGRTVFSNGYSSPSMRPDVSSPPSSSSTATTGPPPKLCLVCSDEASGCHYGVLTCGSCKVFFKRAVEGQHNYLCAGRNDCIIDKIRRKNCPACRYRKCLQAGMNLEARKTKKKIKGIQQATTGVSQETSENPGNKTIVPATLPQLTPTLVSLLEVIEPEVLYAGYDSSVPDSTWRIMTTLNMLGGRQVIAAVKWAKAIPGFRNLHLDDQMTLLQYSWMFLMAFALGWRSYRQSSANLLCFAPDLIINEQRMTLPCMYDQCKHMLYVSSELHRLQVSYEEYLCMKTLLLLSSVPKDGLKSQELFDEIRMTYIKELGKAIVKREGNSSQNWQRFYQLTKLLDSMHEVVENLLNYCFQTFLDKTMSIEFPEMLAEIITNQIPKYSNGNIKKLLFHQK

Regarding `CCCCCCC(O)CCCCCCCCCCC(=O)OC` (stereo unspecified), the Potency result in test [1], in test [2], in [3], in [4], in test [6] and in test [9] was “inactive” in each case. Moreover, the Potency entry in [15], in test [17] and in [18] was “inactive” each time. For the same compound, the compound was called inactive in test [5], in [7], in [8], in test [10], in test [11] and in [12]. In addition, the compound was classed as inactive in test [13], in [14] and in [16].

Turning to `NC(=O)c1ccccc1[N+](=O)[O-]`, the Potency result in [1], in test [2], in test [3], in test [4], in [9] and in test [19] was “inactive” throughout. The Potency entry in test [15] and in [17] was “inactive” in each case. In addition, the outcome in test [5], in [7], in [8], in [10], in [11] and in [12] was inactive. Besides, the compound was called inactive in test [13], in [14] and in [16].

Take `O=C(NS(=O)(=O)/C=C/c1ccccc1)c1ccc(F)cc1Cl`: the Potency was 21.7 µM (active) in test [1], 15.4 µM (active) in test [2] and 68.6 µM (active) in [6]. Moreover, the Potency result in test [3], in test [4], in test [9], in test [15] and in [17] was “inactive” in each case. Further, the outcome in [5], in [7], in test [8], in test [10], in test [11] and in test [12] was inactive. For the same compound, the compound was called inactive in test [13], in [14] and in [16].

For `C1=CCC2CC=CC2C1` (stereo unspecified), the Potency entry in test [1], in test [2], in test [3], in [4], in [9] and in test [15] was “inactive” throughout. The Potency result in [17], in [18] and in [20] was “inactive” in each case. The call in test [5], in test [7], in test [8], in test [10], in test [11] and in test [12] was inactive. Further, the result in test [13], in test [14] and in test [16] was inactive.

Regarding `CCC(CO)(CO)[N+](=O)[O-]`, the Potency result in [1], in test [2], in [3], in test [4], in [9] and in test [19] was “inactive” throughout. For the same compound, the Potency entry in [15], in test [17] and in [18] was “inactive” throughout. In addition, the compound was called inactive in [5], in test [7], in test [8], in [10], in test [11] and in test [12]. Also, the outcome in [13], in [14] and in test [16] was inactive.

In the case of `O=S(=O)(O)CO`, the Potency entry in [1], in [2], in [3], in test [4], in [9] and in [19] was “inactive” each time. Moreover, the Potency entry in [15], in test [17], in [18] and in test [20] was “inactive” in each case. The compound was classed as inactive in [5], in test [7], in [8], in [10], in test [11] and in test [12]. Further, the result in [13], in test [14] and in test [16] was inactive.

For `C=CC(=O)NC(C)C`, the Potency result in [1], in test [2], in test [3], in [4], in test [6] and in test [9] was “inactive” each time. For the same compound, the Potency result in test [15], in [17], in [18] and in test [20] was “inactive” throughout. The call in test [5], in [7], in [8], in test [10], in [11] and in [12] was inactive. In addition, the outcome in [13], in test [14] and in test [16] was inactive.
